Screen size: about 5,500 compounds; about 2,000 (36%) were called active. Not shown: some 18% with an inconclusive outcome. Rule as the data show it: active = normalized growth mostly below about 0.91 (no sharp cut-off); inconclusive = no clear call, values can overlap the other calls; inactive = mostly above about 0.92. The list shows a part of the results.
Assay: chemical genetic growth profiling, strain panel (AID 1159580);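 also: tested at 20 µM; growth read once vehicle control cultures reached saturation at 30 °C; 1 = growth at the plate median or of vehicle wells; lower values mean less growth of the strain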
Settings: S. cerevisiae deletion strains, growth OD

Measured: normalized growth

O=C1NC2CC2N1C(=O)OCc1ccccc1 (stereo not given)
inactive: locus YAL013W, strain DEP1, active compounds read low 1 | locus YBR229C, strain ROT2, active compounds read low 1 | locus YDL101C, strain DUN1, active compounds read low 1.01 | locus YDR150W, strain NUM1, active compounds read low 1.02 | locus YEL061C, strain CIN8, active compounds read low 0.956 | locus YGR078C, strain PAC10, active compounds read low 1.01 | locus YHR030C, strain SLT2, active compounds read low 1.06 | locus YHR087W, strain rtc3, active compounds read low 0.969 | locus YJL187C, strain SWE1, active compounds read low 0.991 | locus YJR043C, strain POL32, active compounds read low 0.993 | locus YJR075W, strain HOC1, active compounds read low 1.01 | locus YLR039C, strain RIC1, active compounds read low 0.99 | locus YLR058C, strain SHM2 (second series), active compounds read low 0.995 | locus YLR085C, strain ARP6, active compounds read low 0.978 | locus YLR262C, strain YPT6, active compounds read low 1.02 | locus YML094W, strain GIM5, active compounds read low 0.992 | locus YMR219W, strain ESC1, active compounds read low 1 | locus YMR263W, strain SAP30, active compounds read low 0.978 | locus YNL153C, strain GIM3, active compounds read low 1.01 | locus YNL298W, strain CLA4 (second series), active compounds read low 0.954 | locus YNL322C, strain KRE1, active compounds read low 1 | locus YNR030W, strain Alg12, active compounds read low 0.988 | locus YPL055C, strain LGE1, active compounds read low 0.99 | locus YPL241C, strain CIN2, active compounds read low 1.01 | locus YPR135W, strain CTF4, active compounds read low 1.03

Reference: PubChem BioAssay AID1159580 (chemical genetic matrix, 2015)
